The results in this text go back to PubChem BioAssay (NCI).

The panel holds about 83,000 compounds, 20% with a hit somewhere; the sample as a whole holds those more often.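 The endpoint reported here, percent growth, reads 100 for growth as untreated, 0 for no net growth and -100 for all cells dead.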 Values without a mark were called inactive. Calls of active or inactive are those of the source. How the source made its calls: active means growth percent below 10; inactive means the rest.

Holding throughout (assay): NCI-60 one-dose screen, 48 h (100 = growth as untreated, 0 = no growth, -100 = all killed)
Conditions in all cases: 10 µM

Experiment [1] has as its system SR leukemia.
Experiment [2] concerns RPMI-8226 leukemia.
Experiment [3] concerns OVCAR-8 ovarian.
The test system of experiment [4] is OVCAR-4 ovarian.
For experiment [5], the system named is SK-OV-3 ovarian.
For experiment [6], the system named is IGROV1 ovarian.
Experiment [7] relates to OVCAR-3 ovarian.
Experiment [8] concerns HS 578T breast.
The subject of experiment [9] is NCI/ADR-RES ovarian.
For experiment [10], the system named is T-47D breast.
Experiment [11] deals with BT-549 breast.
Experiment [12] has as its system MDA-MB-435 melanoma.
Experiment [13] deals with SW-620 colon.
Experiment [14] concerns MCF7 breast.
Experiment [15] has as its system HCT-116 colon.
The test system of experiment [16] is KM12 colon.
The test system of experiment [17] is HCC-2998 colon.
The subject of experiment [18] is OVCAR-5 ovarian.

For the compound `Cc1cc(C(C)(C)CC(C)(C)C)ccc1OCCOCC[N+](C)(C)Cc1ccccc1`, the growth in experiment [1] is -62.5% (active); in [2], -20% (active); in [3], 18.7%; in experiment [4] it was 2.92% (active); in experiment [5], 11%; in [6] it was -76.8% (active). In addition, the growth in experiment [7] was 12.9%; in experiment [8] it was -9.66% (active); in experiment [9] it was 103%; in experiment [10] it was 7.06% (active); in [11], -99% (active); in [12] it was -87% (active). For the same compound, the growth is -80.6% (active) in [13], -90.7% (active) in [14], -97.4% (active) in [15] and -92.5% (active) in [16].
On to `Nc1ncc(-c2ccc(C(F)(F)F)cc2)c(NC2CCCCCC2)n1`, for which the growth is 60.3% in experiment [1]; -8.42% (active) in [2]; 19.4% in experiment [3]; 20% in experiment [4]; 76.1% in [5]; 14.5% in [7]. The growth in [8] was 38.4%; in experiment [9], 56.9%; in experiment [10], 20.5%; in experiment [11], 48.3%; in experiment [12] it was 37.1%; in experiment [13] it was 37.4%. In addition, the growth in experiment [14] was 25%; in experiment [15], 26.3%; in experiment [17], 35.1%; in [16] it was 31.6%.
On to `COc1ccc(C2=Cc3ccc(OC(C)=O)cc3OC2)cc1`, for which the growth is 64.5% in experiment [1]; 95.8% in experiment [3]; 101% in experiment [18]; 88.1% in experiment [4]; 119% in [5]; 102% in experiment [6]. Further, the growth is 93.1% in experiment [7]; 103% in experiment [8]; 85.2% in [9]; 87.3% in experiment [10]; 97.5% in experiment [11]; 91.9% in experiment [12]. The growth was 101% in experiment [13]; 101% in experiment [14]; 104% in experiment [15]; 95% in experiment [17]; 88.9% in [16].
With `O=C1/C(=C/c2ccc(O)cc2)CSc2ccc(Cl)cc21`, the growth in experiment [1] was 62.7%; in experiment [2], 98.2%; in experiment [3] it was 89.8%; in experiment [4], 94.9%; in experiment [5] it was 105%; in experiment [6], 16.7%. For the same compound, the growth in [7] was 90.4%; in [8], 71.1%; in [9], 82.2%; in experiment [10], 64.8%; in experiment [11] it was 81.9%; in experiment [12] it was 71.1%. The growth in experiment [13] is 27.9%; in [14], 20.5%; in experiment [15] it was 31.2%; in experiment [17], 94.4%; in experiment [16], 35.1%.
With `O=C(C=P(c1ccccc1)(c1ccccc1)c1ccccc1)c1ccc(Br)cc1`, the growth in experiment [1] is 56.6%; in experiment [2], 47.4%; in [3] it was 89.1%; in experiment [4], 95.5%; in experiment [5] it was 108%; in experiment [6], 91.4%. The growth is 64.5% in [7]; 107% in [8]; 79.9% in experiment [9]; 87.9% in experiment [10]; 107% in experiment [11]; 106% in experiment [12]. Besides, the growth is 80.7% in [13], 92.4% in experiment [14], 67.8% in experiment [15] and 83.4% in experiment [16].
In the case of `CCOC(=O)[C@@H](Cc1ccccc1)NC(=O)c1[nH]c2ccc(Cl)cc2c(=O)c1C`, the growth was 83.1% in experiment [2]; 97.8% in experiment [3]; 106% in [18]; 102% in [4]; 100% in [5]; 96.2% in experiment [6]. The growth in [7] was 111%; in experiment [8] it was 94.2%; in [9], 106%; in [10], 87.1%; in experiment [11], 108%; in experiment [12], 103%. The growth in experiment [13] was 96.3%; in [14], 96.8%; in experiment [15], 65.2%; in experiment [17], 87.6%; in [16], 97%.
Turning to `O=C1/C(=C/c2cccs2)CCC/C1=C\c1cccs1`, the growth in experiment [1] was 78.1%; in experiment [3] it was 93.2%; in experiment [4] it was 77.9%; in experiment [5] it was 101%; in experiment [6], 98.8%; in experiment [7], 107%. Besides, the growth in [8] is 95.7%; in experiment [9], 88.7%; in experiment [10], 17.8%; in experiment [11], 110%; in experiment [12] it was 81.3%; in experiment [14], 21.4%. For the same compound, the growth in [15] is 80.2%; in experiment [17], 89.1%; in [16] it was 65.6%.
For the compound `CC(C)(C)c1ccc(OCCCCCCN2CCNCC2)cc1`, the growth in experiment [1] was -8.37% (active); in experiment [3], 89.7%; in [18] it was 82.2%; in experiment [4], 72%; in experiment [5], 86.4%; in [6], 80.8%. In addition, the growth is 82.1% in [7]; 72.4% in experiment [8]; 79.7% in [9]; 34.8% in experiment [10]; 58.7% in experiment [11]; 68.3% in [12]. In addition, the growth in [13] was 45.9%; in experiment [14], 17.5%; in [15] it was 8.35% (active); in experiment [17], -47.1% (active); in [16], 51.1%.
As to `Nc1cc2c(cc1Cl)-c1ccc(Cl)cc1C2=O`, the growth in experiment [1] is 109%; in [3], 92.1%; in experiment [18], 100%; in experiment [4], 98.8%; in [5], 98.6%; in experiment [6], 107%. Moreover, the growth was 104% in experiment [7]; 97.3% in experiment [8]; 99.5% in experiment [9]; 59.6% in experiment [10]; 100% in experiment [11]; 103% in [12]. For the same compound, the growth in experiment [13] was 95.8%; in [14] it was 42.1%; in experiment [15], 76.4%; in experiment [17] it was 101%; in [16], 96.4%.
`C#CCNCCN1C(=O)c2ccc3c4c(ccc(c24)C1=O)C(=O)N(CCNCC#C)C3=O`: the growth in experiment [1] was 13.9%; in experiment [3], 32%; in experiment [18] it was 68.2%; in experiment [4] it was -34.7% (active); in [5], 70.3%; in [6], 36.9%. The growth in [7] is 5.29% (active); in [8], 64%; in experiment [9], 45.1%; in experiment [10], 54.8%; in experiment [12], -35.8% (active); in [13], 26.9%. Besides, the growth in experiment [14] was 14.9%; in [15], -10.7% (active); in [17], 13.2%; in experiment [16] it was 30.9%.
With `N#CC1C=Cc2c(ccc3ccccc23)N1C(=O)c1ccccc1` (stereo not drawn), the growth in [2] was 38.1%; in experiment [3], 25.7%; in experiment [18], 45.4%; in experiment [4], 45.2%; in [5] it was 4.99% (active); in experiment [6], 26%. Further, the growth is -56.5% (active) in experiment [7]; -8.86% (active) in [8]; -21.8% (active) in experiment [9]; 56.7% in [10]; 33.5% in [11]; -31.4% (active) in experiment [12]. Further, the growth in experiment [13] is 21.8%; in experiment [14] it was 21.5%; in experiment [15] it was 12%; in [17], 10.3%; in experiment [16], -6.86% (active).
For `COc1cc(-c2nc3ccccc3[nH]2)ccc1OCC(=O)N=Nc1c(O)[nH]c2ccccc12`, the growth is -5.28% (active) in [1]; 49.1% in experiment [3]; 109% in experiment [18]; 76.4% in experiment [4]; 101% in [5]; 93.2% in experiment [6]. The growth is 79.6% in experiment [7]; 83.7% in experiment [8]; 109% in experiment [9]; 32.6% in experiment [10]; 104% in experiment [11]; 79.1% in experiment [12]. For the same compound, the growth in experiment [13] was 64.8%; in [14], 28%; in experiment [15], 31.6%; in experiment [16] it was 27%.
Turning to `CCN(CC)CCCOC(=O)Nc1ccccc1Cl`, the growth in experiment [1] was 101%; in [3], 111%; in experiment [18], 110%; in [4], 115%; in [5], 111%; in experiment [6] it was 123%. For the same compound, the growth in [7] is 124%; in experiment [8] it was 121%; in [9] it was 107%; in [10], 106%; in experiment [11], 111%; in experiment [12], 105%. Besides, the growth in experiment [13] is 102%; in experiment [14] it was 112%; in [15], 113%; in experiment [17], 110%; in [16], 111%.
As to `CCc1c(C)[nH]c(=O)c(C(N)=O)c1C#N`, the growth is 91.7% in [1]; 104% in experiment [3]; 109% in experiment [18]; 115% in experiment [4]; 100% in experiment [5]; 107% in [6]. Moreover, the growth in experiment [7] was 116%; in [8], 95.5%; in experiment [9] it was 119%; in [10], 94.1%; in experiment [11], 97.4%; in experiment [13], 97.7%. Besides, the growth in experiment [14] is 97%; in [15], 95.7%; in experiment [17], 87.7%; in [16], 106%.
Regarding `C=CCN1C(=O)/C(=C\c2ccc3c(c2)CCC3)SC1=S`, the growth in experiment [1] was 93.1%; in [3], 104%; in experiment [18], 99.8%; in [4] it was 106%; in experiment [5], 98.6%; in experiment [6], 106%. The growth in experiment [7] was 109%; in experiment [8] it was 112%; in experiment [9], 105%; in experiment [10] it was 91.5%; in [11], 93.5%; in experiment [12] it was 109%. Moreover, the growth is 104% in experiment [13]; 103% in experiment [14]; 99.8% in [15]; 106% in experiment [17]; 104% in [16].
`COc1ccc(Cn2cc3c(c2-c2cc(OC)c(OC)c(OC)c2)CCc2cnoc2-3)cc1[N+](=O)[O-]`: the growth in experiment [1] is 22%; in experiment [3] it was 48.7%; in experiment [18] it was 58.6%; in experiment [4], 47%; in [5] it was -12.7% (active); in experiment [6] it was 9.29% (active). Moreover, the growth is -23.6% (active) in experiment [7]; 3.07% (active) in experiment [8]; 5.02% (active) in experiment [9]; 40% in [10]; 51.9% in [11]; 26.6% in experiment [13]. Also, the growth is 26.6% in [14], 19.4% in experiment [15], 18% in experiment [17] and 24.7% in experiment [16].
